Measured values as given in PubChem BioAssay AID1347426 (Functional Genomics Laboratory (NCATS/FGL), 2020).
In all, about 31,000 sequences went through this assay and about 1,400 (4.5%) were called active. Many of the other results were omitted from the sample, so actives are more common in it than they were. Unmarked numbers belong to inactive results.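 Rule for the calls: active = median seed-adjusted z-score above 1 or below -1; inactive = the rest.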

Assay: Novel Modifiers of Survival Motor Neuron (SMN) Protein: Gene Identification via Genome-wide siRNA Screen;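 note: luminescence tracks full-length SMN protein made from the SMN2 reporter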
Settings: HEK293T SMN2-luciferase reporter, siRNA knockdown, 72 h; actives lie on both sides
How it was run: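 HEK293T cells stably carrying an SMN2 promoter/splicing cassette–luciferase reporter were reverse-transfected with 1 pmol siRNA per well (druggable-genome library, 3 siRNAs per gene) and grown 72 h at 37 °C. Luminescence, normalized to negative-control siRNA and log10-transformed, was scored as MAD.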

Sequence | median seed-adjusted z-score
GUACUGGAGUGAUGAGUUUTT against PARP12 | -0.287
GGGCGGUACUUUACAACUATT against KCTD9 | 1.31 (active)
CAUUAUCUCGUUUCCGGAATT against IFNGR2 | 0.148
GGAGGGUUUUCACGAUGAATT against AP2B1 | -0.214
AAUUCUACGAGUCCAAGUATT against GPS1 | 0.205
CCACUACGGUGUUCAUGCATT against PPARD | 0.0283
GAUUACAACCUGUAUCGAATT against THOC1 | -3.04 (active)
GCUGAGAUUUUCAAUAAGATT against NR1H4 | -0.056
GGAUCGAGGAAAUAACAAUTT against DDX42 | -2.13 (active)
CAGUUAUGAUUGGUGGAGATT against CDC42 | -0.0938
GGAAGAAGGUUCUCAAACATT against RETSAT | -1.7 (active)
CCUCGACUAUUUUAAGACATT against UBA1 | 1.34 (active)
CCCAAUCCCUAUUUGAGAATT against ADRA1D | -0.18
CGAAAACAGGAGAUCAUUATT against CAMK2G | -0.107
GAGUGGAAGUUAUCUGUCATT against WBSCR22 | -0.21
UGGUCUCAAUGACAGUAGATT against SNRPB | -3.17 (active)
GACGACUUCUUGAACAGAATT against ZNF207 | -3.1 (active)
CCAUGACAAUCAACGAGGATT against AMY2A | -0.266
GAUACUACCCUGAUCAUAUTT against TMTC3 | 0.266
CAAUGAGUAUGUGACGGAATT against UNC13A | -2.1 (active)
GGAGGUAUCUAACAAGAUUTT against LPO | 0.201
CCUCCGAAUUCUCAACAUATT against CSNK1E | -0.796

Sequence | median seed-adjusted z-score
UGCAGCCUCUCCAAACUUATT against SP6 | -0.176
GGAACUUCCUGAGAACAUUTT against MAP3K8 | -0.533
UCCUAAAUGUGACCCGGUATT against ZMYND19 | 0.369
GAGAUUCAAAGAAUAGUAATT against RASSF6 | -0.592
GCUUCUUCGAGAAACAGAATT against RBMY1F | 0.2
AGAGGUACGUCUACAGUAUTT against F2R | -0.392
GUAGCUUGCUACUCCAGAATT against POLR2D | -3.79 (active)
GAACCACUAUGAUCAUUGATT against DPYSL2 | -0.569
GGAGACUUCUUACCCACCATT against PSMD4 | 1.46 (active)
GCGAGUGUCUUGAAGUAUATT against PLAA | -0.192
CACUGGAGACUUUCGCUUUTT against ZNF813 | 0.127
GAUGGAAGAUGGAACGGUUTT against CDC42BPA | 0.257
CAAAGAUCAUGAUAUUCCATT against JUB | -0.0898
AGACCAUAACUACUCACUATT against KDELR3 | 0.476
GAAAAUCUAUCAGAACAUUTT against RAB14 | -0.0567
GGAAGACCUUACACGGUUATT against EIF3E | 0.549
CCACCGAUGAGAUUACCUUTT against STS | -0.392
AGCAAUAACUCGUGUAGCATT against EFNA2 | -0.314
CCUCGGCUCCAGCAAAUCATT against CACNB1 | 0.225
GCCUAUAGAGGAUCAGUUATT against PCMTD1 | 0.0312
GAAGGUGGAUUGCAACAAATT against GPX6 | 0.35
CAUUCUCAGUCAUCAUAGATT against ATP8A2 | 0

Sequence | median seed-adjusted z-score
GAAGAUCAUUAGAUUUCUATT against SULT1B1 | -0.115
CGUCUAUGCCUAUAAAAUATT against ADORA3 | 0
GAUCGACUGCUAGAGAGUATT against DCLK1 | 0.193
AGAGGCUGCGGUUCAAAGATT against PTP4A3 | 0.354
UACUGUCUCUAGUCUUUUUTT against SEC11B | 1.04 (active)
CACAAGCAAGUUCAAAUAATT against FCRL4 | -0.39
GCAAGUUGGAGAACGAGUATT against MED8 | -1.61 (active)
CUCAGAGAAUAAUCACAAATT against PER2 | -0.113
GACCAUGAAUUUCAUUGUATT against MYLK3 | 0.316
CUAUAGGAAUGUUGAAUAATT against WDR33 | 3.27 (active)
CAAGUUCUCUUAUCCACCATT against PPP1R15A | 0.539
GGUUUGCCCUUAUCUUGUATT against RDH10 | -0.28
UCUCUUCAAUAUGUAUUUATT against HOXC9 | 0.395
GUAUCGCAUUUCUACAGCATT against SAMHD1 | -1.33 (active)
GCUGACUACUUGAAGUUCATT against DYRK1A | -1.3 (active)
GAUUCUAGGAUAAGCACUATT against KLK8 | 0.736
GGAUAGGAGUCAUCAGCCUTT against SSTR3 | 0
CAGUAGCAGUGGAAUGGGATT against RBMX | 0.0941
GCACCUUGCAGGAUUGGAATT against PEAR1 | 0.071
CCGCAGUUCUAGGUCCAAUTT against ABCC2 | -0.0464
GCACUGUGCUCGGAAGUUATT against GLS2 | -0.793
CUAGAUAUCGUGGACCUCATT against PYDC1 | -1.44 (active)

Sequence | median seed-adjusted z-score
CCAAGGACCUGGUCUGAAATT against CUGBP1 | 0.086
GGACCACGUCAAGACUUGUTT against TRAF2 | -0.00463
GAUCUUGGAUGGAUUGCUATT against OCA2 | 0.457
UCAACCCUCUGAUAGAAGATT against EID2 | -1.04 (active)
CCAUGUACGUCAUCCCAUUTT against PCK1 | -0.401
GGGACGAGAUCAACGAGAATT against KIF5A | -0.348
GACAGUUUCCCUACAAGAATT against MAP2K7 | -0.772
CUGUAUGGGUGGUCAAUCATT against ABCA1 | -1.27 (active)
GGGACCAUCCUGUUCUUCATT against KCNK12 | 1.04 (active)
GACCAAGCGCAAAACCAAATT against HOMEZ | -0.0614
GAAAGAUGGUGUUGACUUUTT against ALDOB | -1.34 (active)
CUGGAUAAGUGUUUCGAAATT against AP3S2 | 0.521
GCCCAACAGUCAUUCAACATT against CHMP5 | 0
GAAUUCACUUCAGAGCAAUTT against LMO4 | -0.067
GGAUAUCACAGAAGGAUAUTT against ANXA4 | -0.0932
CGACAUUGGUGACCCUCUUTT against DDOST | -0.315
UGACUGCGGAUAUAACUGATT against LMAN2 | -0.0921
AGAUCUUCGCAAAUACUGUTT against KRT18 | 0.558
CUUGGAUGAUGGCAAGACATT against TCEB2 | 1.28 (active)
GCAUGAGUAUCUAUGACGATT against ATP5C1 | -0.0179
GGGAUAUUUUCUACGCUUUTT against DNAH5 | -0.45
CCGUGUCUUCAGGAACGAATT against CYB561 | 0

Sequence | median seed-adjusted z-score
GAAGUUUACUUAUCUGGGUTT against PRKAB1 | 0.536
CACUCGUUCCGGUUCCUUUTT against ZNF439 | -0.26
GGCUGGAUGUCAUUGAGAATT against SRGAP3 | -0.0961
GGAUGUCGGCAACACGGAATT against MYBPC3 | 0.304
GCAACACCGACGUAAAGAATT against ALOX5 | -0.201
GUAUCUAACUUAUCUACUATT against HTR5A | -0.0687
GUGUAGACAUAGUCUAAAATT against ZNF532 | -0.0289
CCAAAGGAGUCAGCACUGUTT against PLXNA1 | 0
GGCAGGAAGUCAAACCUAUTT against KLK2 | 0.0716
GAAUAUGGGUUGGCCUAUATT against ZNF655 | -0.156
UCAACUGCCCAUACACUUATT against LOC647743 | -0.203
CUCUAAUGUUAAUCCGAGATT against MED14 | -3.22 (active)
ACACCUCUCCGGACACCAATT against IRF3 | 0.0117
GAGAAGACCUUUAUACGAATT against XPOT | 0.366
CAUUGGAAAGUGCGAGUUATT against HUWE1 | 0.734
GAAUAGAUUUCAGUAGUAUTT against DDI2 | 1.27 (active)
GCAUCCUACCCGUUCCAUATT against MSX2 | -0.406
GACGAAUCACUGCAGUUUATT against GOSR2 | -1.25 (active)
GGCUACCUGCAUUCACUGATT against SGK1 | -0.659
GGAGUGCACGAGACAUUCATT against FAH | -0.0836
